Results: PubChem BioAssay AID1159580 (chemical genetic matrix, 2015)
The campaign covered roughly 5,500 compounds. About 2,000 (36%) were called active. Inconclusive results (about 18%) are left out. No stated cut-off is given here; in the data, active means normalized growth mostly below about 0.91 (no sharp cut-off); inconclusive means no clear call, values can overlap the other calls; inactive means mostly above about 0.92. The list shows a part of the results.

Test: chemical genetic growth profiling, strain panel (AID 1159580);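 further: tested at 20 µM; growth read once vehicle control cultures reached saturation at 30 °C; 1 = growth at the plate median or of vehicle wells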
Conditions: S. cerevisiae deletion strains, growth OD

Measured: normalized growth

FC(F)(F)COCC(F)(F)F
inactive: locus YAL021C, strain ccr4, stronger effect = lower value 1.02 | locus YAL026C, strain drs2, stronger effect = lower value 1.04 | locus YAL030W, strain snc1, stronger effect = lower value 0.993 | locus YBL061C, strain skt5, stronger effect = lower value 1.03 | locus YBR009C, strain hhf1, stronger effect = lower value 0.998 | locus YBR023C, strain chs3, stronger effect = lower value 1.03 | locus YBR171W, strain sec66, stronger effect = lower value 1.01 | locus YBR231C, strain swc5, stronger effect = lower value 1.02 | locus YBR279W, strain paf1, stronger effect = lower value 1.02 | locus YCL011C, strain gbp2, stronger effect = lower value 1.02 | locus YCL016C, strain dcc1, stronger effect = lower value 1.03 | locus YCL069W, strain vba3, stronger effect = lower value 1.03 | locus YCR088W, strain abp1, stronger effect = lower value 1.01 | locus YDL005C, strain med2, stronger effect = lower value 1.01 | locus YDL040C, strain nat1, stronger effect = lower value 1.02 | locus YDR001C, strain nth1, stronger effect = lower value 1.01 | locus YDR069C, strain doa4, stronger effect = lower value 1.02 | locus YDR137W, strain rgp1, stronger effect = lower value 1.03 | locus YDR159W, strain sac3, stronger effect = lower value 0.963 | locus YDR195W, strain ref2 0.996 | locus YDR297W, strain sur2, stronger effect = lower value 1.01 | locus YDR334W, strain swr1, stronger effect = lower value 1.01 | locus YDR335W, strain msn5, stronger effect = lower value 1.03 | locus YDR392W, strain spt3, stronger effect = lower value 0.971 | locus YEL003W, strain gim4, stronger effect = lower value 0.992 | locus YEL037C, strain rad23, stronger effect = lower value 1.01 | locus YEL061C, strain CIN8 (second series), stronger effect = lower value 1 | locus YER015W, strain faa2, stronger effect = lower value 1.02 | locus YER016W, strain bim1, stronger effect = lower value 1.03 | locus YER111C, strain swi4, stronger effect = lower value 1.01 | locus YER155C, strain BEM2 (second series), stronger effect = lower value 0.986 | locus YFR010W, strain ubp6, stronger effect = lower value 0.999 | locus YGL167C, strain pmr1, stronger effect = lower value 1.02 | locus YGL173C, strain kem1, stronger effect = lower value 1 | locus YGL227W, strain vid30, stronger effect = lower value 1.02 | locus YGL240W, strain doc1, stronger effect = lower value 0.996 | locus YGL253W, strain hxk2, stronger effect = lower value 1.03 | locus YHR013C, strain ard1, stronger effect = lower value 1.02 | locus YHR027C, strain rpn1, stronger effect = lower value 1.02 | locus YHR030C, strain SLT2, stronger effect = lower value 0.998 | locus YHR079C, strain IRE1, stronger effect = lower value 0.96 | locus YHR142W, strain chs7, stronger effect = lower value 1.03 | locus YJL092W, strain hpr5, stronger effect = lower value 1.02 | locus YJL095W, strain BCK1 (second series), stronger effect = lower value 1.03 | locus YJL095W, strain BCK1, stronger effect = lower value 1 | locus YJL115W, strain asf1, stronger effect = lower value 1.02 | locus YJL129C, strain trk1, stronger effect = lower value 1.04 | locus YJL154C, strain vps35, stronger effect = lower value 1.04 | locus YJL164C, strain tpk1, stronger effect = lower value 1.02 | locus YJL166W, strain qcr8, stronger effect = lower value 0.986 | locus YJL187C, strain SWE1, stronger effect = lower value 1.02 | locus YJR066W, strain TOR1, stronger effect = lower value 0.938 | locus YKL160W, strain elf1, stronger effect = lower value 1.01 | locus YKR026C, strain gcn3, stronger effect = lower value 1.01 | locus YKR091W, strain srl3, stronger effect = lower value 1.01 | locus YLL001W, strain dnm1, stronger effect = lower value 0.988 | locus YLL026W, stronger effect = lower value 1 | locus YLL041C, strain sdh2, stronger effect = lower value 1.02 | locus YLR027C, strain aat2, stronger effect = lower value 1.02 | locus YLR113W, strain HOG1, stronger effect = lower value 0.999 | locus YLR221C, strain rsa3, stronger effect = lower value 0.996 | locus YLR258W, strain gsy2, stronger effect = lower value 1.04 | locus YLR262C, strain YPT6 (second series), stronger effect = lower value 0.992 | locus YLR320W, strain mms22, stronger effect = lower value 0.968 | locus YLR342W, strain FKS1, stronger effect = lower value 1.03 | locus YLR357W, strain rsc2, stronger effect = lower value 1.01 | locus YLR370C, strain arc18, stronger effect = lower value 1.03 | locus YLR384C, strain iki3, stronger effect = lower value 1.02 | locus YML120C, strain ndi1, stronger effect = lower value 1 | locus YMR058W, strain fet3, stronger effect = lower value 1.04 | locus YMR125W, strain sto1, stronger effect = lower value 1.04 | locus YMR129W, stronger effect = lower value 1 | locus YMR205C, strain PFK2, stronger effect = lower value 1 | locus YMR231W, strain pep5, stronger effect = lower value 1.01 | locus YNL071W, strain lat1, stronger effect = lower value 1.03 | locus YNL183C, strain NPR1, stronger effect = lower value 0.948 | locus YNL209W, strain ssb2, stronger effect = lower value 1.03 | locus YNL248C, strain rpa49, stronger effect = lower value 1.04 | locus YNL322C, strain KRE1 (second series), stronger effect = lower value 1.02 | locus YNR049C, strain mso1, stronger effect = lower value 1.01 | locus YOR001W, strain rrp6, stronger effect = lower value 0.986 | locus YOR070C, strain gyp1, stronger effect = lower value 1.01 | locus YOR080W, strain dia2, stronger effect = lower value 1.01 | locus YOR083W, strain WHI5, stronger effect = lower value 0.981 | locus YOR106W, strain vam3, stronger effect = lower value 1.04 | locus YOR231W, strain MKK1, stronger effect = lower value 0.993 | locus YOR265W, strain rbl2, stronger effect = lower value 1.01 | locus YOR270C, strain vph1, stronger effect = lower value 1.07 | locus YOR290C, strain snf2, stronger effect = lower value 1.03 | locus YPL051W, strain arl3, stronger effect = lower value 1.03 | locus YPL078C, strain atp4, stronger effect = lower value 1.03 | locus YPL106C, strain sse1, stronger effect = lower value 0.983 | locus YPL240C, strain hsp82, stronger effect = lower value 1 | locus YPL256C, strain CLN2, stronger effect = lower value 0.948
